According to publication PMC5540273 (PLoS ONE, 2017):

How the values were obtained:
Conditions in all cases: concentration: 1 μM, replicates: in singlicate; n = 1
[1] = system: SRMS
[2] = system: SRPK1
[3] = system: SRPK2
[4] = system: SRPK3
[5] = system: STK16
[6] = system: STK33
[7] = system: STK35
[8] = system: STK36
[9] = system: STK39
[10] = system: SYK
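Note: KINOMEscan kinase panel screen.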

Row | SMILES | %Inh [1] [%] | %Inh [2] [%] | %Inh [3] [%] | %Inh [4] [%] | %Inh [5] [%] | %Inh [6] [%] | %Inh [7] [%] | %Inh [8] [%] | %Inh [9] [%] | %Inh [10] [%]
1 | O=C(Nc1ccccc1F)NC1CCN(c2ccnc(Nc3ccc(F)cc3)n2)C1 (stereo not shown) [GSK1379722] | 0 | 0 | 0 | 3 | 0 | 0 | 0 | 0 | 29 | 10
2 | CC(C)(C)OC(=O)NC1CCCN(c2cc(-c3ccc4c(N)n[nH]c4c3)nc(N)n2)C1 (stereo not shown) [GSK2286096] | 0 | 15 | 0 | 0 | 19 | 53 | 0 | 0 | 0 | 0
3 | COc1cc2c(Nc3cccc(NC(=O)c4ccccc4)c3)ncnc2cc1OCCCN1CCOCC1 [GSK223810] | 0 | 34 | 0 | 23 | 0 | 4 | 5 | 9 | 0 | 9
4 | Cn1cc(-c2ccc3c(c2)CCN3C(=O)Cc2cccc(C(F)(F)F)c2)c2c(N)ncnc21 [GSK2606414] | 0 | 24 | 0 | 100 | 11 | 0 | 0 | 0 | 1 | 0
